Values joined by “and” are separate entries in the source; they are usually repeats but may differ in a detail not shown here. Identical values can stand only once. Inconclusive results are not listed. The source holds several records for some structures; these can differ, active in one and inactive in another. Active and inactive are the calls of the source. Calls come from the whole dose curve; as a rule, active = well fitted curve in the direction sought with a large enough effect in the repeat runs; inconclusive = weak or mixed curves; inactive = no such curve, though single readings can be large; an effect the other way counts as inactive or inconclusive. Positions of bridges follow the written chain, without caps; N, C: chain ends. Non-standard residues stand in square brackets, D forms with d. Residues, ends and D or L forms follow the SMILES beside them. *: point of attachment. X1 = CC[C@@H](C)[C@@H](N)C1=N[C@H](C(=O)*)CS1; d(aIle) = CC[C@H](C)[C@@H](N)C(=O)O; dOrn = NCCC[C@@H](N)C(=O)O
Assay: qHTS assay to identify small molecule antagonists of the androgen receptor (AR) signaling pathway using the MDA cell line - cell viability counter screen (AID 743041; note: nearly all actives have a fitted effect of over 45% in size)
Conditions: MDA-kb2 viability, CellTiter-Fluor, 16 h, cells co-treated with R1881 androgen agonist; series mostly up to 70.3 µM; viability change, negative = cytotoxic: at the top concentration
How it was run: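 Viability counter screen run alongside the AR antagonist reporter: cells seeded 5 h before compound, R1881 added, 16 h incubation at 37C without CO2, fluorescent CellTiter-Fluor signal quantified.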
% is set by controls: 0 for no effect and ±100 for the full control effect; potency is the fitted concentration of half-maximal effect.

SMILES | viability change, negative = cytotoxic | Potency
CCN(CC)CC#CCOC(=O)C(O)(c1ccccc1)C1CCCCC1 (configuration not stated) | -6.89% (inactive) | 
CC(=O)O[C@H]1C[C@@H]2CC[C@@H]3[C@H](CC[C@@]4(C)[C@H]3C[C@H]([N+]3(C)CCCCC3)[C@@H]4OC(C)=O)[C@@]2(C)C[C@@H]1[N+]1(C)CCCCC1 | 4% (inactive) | 
CCN(CC)CCOC[C@H]1O[C@@H](O)[C@H](OCCN(CC)CC)[C@@H](O)[C@@H]1O | -5.79% (inactive) | 
CN=C(N)NCCC[C@H](N)C(=O)O |  | inactive
CSCC[C@H](NC(=O)[C@H](Cc1ccc(OS(=O)(=O)O)cc1)NC(=O)[C@@H](N)CC(=O)O)C(=O)NCC(=O)N[C@@H](Cc1c[nH]c2ccccc12)C(=O)N[C@@H](CCSC)C(=O)N[C@@H](CC(=O)O)C(=O)N[C@@H](Cc1ccccc1)C(N)=O |  | inactive
CCOC(=O)COc1ccc2c(=O)cc(-c3ccccc3)oc2c1 |  | inactive
CC[C@@H](C)[C@H](N)C(=O)O | 2.84% (inactive) | 
CCCCCCCCCCCC[n+]1ccc2ccccc2c1 |  | 5.96 µM (active)
O=C1CC[C@@H](C(=O)N[C@H]2C[C@@H]2c2ccccc2)N1 | 13.5% (inactive) | 
CC(C)(S)C(=O)N[C@@H](CS)C(=O)O |  | inactive
CC(C)(C)C(=O)OCC(=O)[C@H]1CC[C@H]2[C@@H]3CCC4=CC(=O)CC[C@]4(C)[C@H]3CC[C@]12C | -13.3% (inactive) | 
NC[C@H]1O[C@H](O[C@H]2[C@H](O)[C@@H](O[C@H]3O[C@H](CO)[C@@H](O)[C@H](N)[C@H]3O)[C@H](N)C[C@@H]2N)[C@H](N)C[C@@H]1O | 12.7% [at 32.5 µM] (inactive) | 
C/C(=C\C(=O)OCCCCCCCCC(=O)O)C[C@@H]1OC[C@H](C[C@@H]2O[C@H]2[C@@H](C)[C@H](C)O)[C@@H](O)[C@H]1O | 7.18% (inactive) | 
O=[N+]([O-])c1ccc(O)c2ncccc12 |  | 11.9 µM (active)
Cc1cc(Br)ccc1NC(=O)CCl |  | 48.6 µM (active)
O=P(O)(O)C(O)(Cn1ccnc1)P(=O)(O)O | 7.33% (inactive) | 
CCOc1ccc(S(=O)(=O)O)c2cccnc12 | 2.94% (inactive) | 
FC(F)(F)COCC(F)(F)F | -1.59% (inactive) | 
CC(=NCc1ccccc1)c1ccccc1O | 9.51% (inactive) | 

SMILES | viability change, negative = cytotoxic | Potency
CC(=O)OCC(=O)[C@@]1(O)CC[C@H]2[C@@H]3CCC4=CC(=O)CC[C@]4(C)C3=CC[C@@]21C | 24.8% (inactive) | 
O=C(O)/C=C/C(=O)Nc1ccc(S(=O)(=O)Nc2nccs2)cc1 | 11.6% (inactive) | 
Cc1onc(-c2c(F)cccc2Cl)c1C(=O)N[C@@H]1C(=O)N2[C@@H]1SC(C)(C)[C@@H]2C(=O)O |  | inactive
O=C(O)c1cc2cc(Cc3cccnc3)ccc2o1 | 5.88% (inactive) | 
CC[C@@H](C)[C@@H](N)C1=N[C@H](C(=O)N[C@@H](CC(C)C)C(=O)N[C@@H](CCC(=O)O)C(=O)N[C@@H](C(=O)N[C@@H]2CCCCNC(=O)[C@@H](CC(N)=O)NC(=O)[C@@H](CC(=O)O)NC(=O)[C@@H](Cc3cnc[nH]3)NC(=O)[C@@H](Cc3ccccc3)NC(=O)[C@@H]([C@H](C)CC)NC(=O)[C@@H](CCCN)NC2=O)[C@@H](C)CC)CS1 (X1-LE[d(aIle)][dK][dOrn][dI][dF][dH][dD][dN]; lactam 4-C) |  | inactive
NC(=O)[C@H]1O[C@@H](O)[C@H](O)[C@@H](O)[C@@H]1O | -20.7% (inactive) | 
CC(C)C[C@H](NC(=O)[C@@H](COC(C)(C)C)NC(=O)[C@H](Cc1ccc(O)cc1)NC(=O)[C@H](CO)NC(=O)[C@H](Cc1c[nH]c2ccccc12)NC(=O)[C@H](Cc1cnc[nH]1)NC(=O)[C@@H]1CCC(=O)N1)C(=O)N[C@@H](CCCN=C(N)N)C(=O)N1CCC[C@H]1C(=O)NNC(N)=O |  | inactive
Cc1c(N)nc([C@H](CC(N)=O)NC[C@H](N)C(N)=O)nc1C(=O)N[C@H](C(=O)N[C@H](C)[C@@H](O)[C@H](C)C(=O)N[C@H](C(=O)NCCc1nc(-c2nc(C(=O)NCCCCN=C(N)N)cs2)cs1)[C@@H](C)O)[C@@H](O[C@@H]1O[C@@H](CO)[C@@H](O)[C@H](O)[C@@H]1O[C@H]1O[C@H](CO)[C@@H](O)[C@H](OC(N)=O)[C@@H]1O)c1cnc[nH]1 |  | inactive
NC(N)=NCCCCN=C(N)N | -17.6% (inactive) | 
COc1ccc(/C=N/NC(=O)c2ccncc2)c(C(=O)O)c1OC | 2.95% (inactive) | 
O=C1CCC(c2ccc(-n3ccnc3)cc2)=NN1 | 1.01% (inactive) | 
Cc1cnc(C(=O)O)c[n+]1[O-] |  | inactive
COc1c(Br)cc(Br)c(C)c1Br | 1.81% (inactive) | 
NCC(O)CC(=O)O (configuration not stated) | 0.822% (inactive) | 
O=C(N[C@H](CO)[C@H](O)c1ccc([N+](=O)[O-])cc1)C(Cl)Cl |  | inactive
O=C(CCCN1CCN2CCCC2C1)c1ccc(F)cc1 (configuration not stated) | -3.94% (inactive) | 
Nc1nc(/C(=C/CC(=O)O)C(=O)N[C@@H]2C(=O)N3C(C(=O)O)=CCS[C@H]23)cs1 | -1.04% (inactive) | 
O=C1c2ccccc2CN2C(=O)c3ccccc3CN12 | -2.11% (inactive) | 

Assay: qHTS assay to identify small molecule antagonists of the thyroid receptor (TR) signaling pathway - cell viability counter screen (AID 743064); note: nearly all actives have a fitted effect of over 50% in size
Conditions: GH3.TRE-Luc viability, CellTiter-Fluor, 24 h; series mostly up to 70.3 µM; activity change, negative = cytotoxic: at the top concentration
How it was run: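 Same-well viability check: GH3.TRE-Luc cells stimulated with 1 nM T3 alongside test compound for 23.5 h, followed by CellTiter-Fluor fluorescence.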

SMILES | Potency | activity change, negative = cytotoxic
CCN(CC)CC#CCOC(=O)C(O)(c1ccccc1)C1CCCCC1 (configuration not stated) | 13.3 µM (active) | 
CC(=O)O[C@H]1C[C@@H]2CC[C@@H]3[C@H](CC[C@@]4(C)[C@H]3C[C@H]([N+]3(C)CCCCC3)[C@@H]4OC(C)=O)[C@@]2(C)C[C@@H]1[N+]1(C)CCCCC1 |  | 15.1% (inactive)
CN=C(N)NCCC[C@H](N)C(=O)O | inactive | 
CSCC[C@H](NC(=O)[C@H](Cc1ccc(OS(=O)(=O)O)cc1)NC(=O)[C@@H](N)CC(=O)O)C(=O)NCC(=O)N[C@@H](Cc1c[nH]c2ccccc12)C(=O)N[C@@H](CCSC)C(=O)N[C@@H](CC(=O)O)C(=O)N[C@@H](Cc1ccccc1)C(N)=O | inactive | 
CCOC(=O)COc1ccc2c(=O)cc(-c3ccccc3)oc2c1 | inactive | 
CC[C@@H](C)[C@H](N)C(=O)O |  | -2.91% (inactive)
CCCCCCCCCCCC[n+]1ccc2ccccc2c1 | 7.5 µM (active) | 
O=C1CC[C@@H](C(=O)N[C@H]2C[C@@H]2c2ccccc2)N1 |  | 23.1% (inactive)
CC(C)(S)C(=O)N[C@@H](CS)C(=O)O | inactive | 
CC(C)(C)C(=O)OCC(=O)[C@H]1CC[C@H]2[C@@H]3CCC4=CC(=O)CC[C@]4(C)[C@H]3CC[C@]12C |  | 16.1% (inactive)
C/C(=C\C(=O)OCCCCCCCCC(=O)O)C[C@@H]1OC[C@H](C[C@@H]2O[C@H]2[C@@H](C)[C@H](C)O)[C@@H](O)[C@H]1O |  | 13.1% (inactive)
O=[N+]([O-])c1ccc(O)c2ncccc12 | 5.31 µM (active) | 
Cc1cc(Br)ccc1NC(=O)CCl | 21.7 µM (active) | 
O=P(O)(O)C(O)(Cn1ccnc1)P(=O)(O)O |  | 21.3% (inactive)
FC(F)(F)COCC(F)(F)F |  | 23.6% (inactive)
CC(=NCc1ccccc1)c1ccccc1O |  | 14.7% (inactive)
CC(=O)OCC(=O)[C@@]1(O)CC[C@H]2[C@@H]3CCC4=CC(=O)CC[C@]4(C)C3=CC[C@@]21C |  | 25.5% (inactive)
O=C(O)/C=C/C(=O)Nc1ccc(S(=O)(=O)Nc2nccs2)cc1 |  | 20.8% (inactive)
Cc1onc(-c2c(F)cccc2Cl)c1C(=O)N[C@@H]1C(=O)N2[C@@H]1SC(C)(C)[C@@H]2C(=O)O | inactive | 
NC(=O)[C@H]1O[C@@H](O)[C@H](O)[C@@H](O)[C@@H]1O |  | 13.4% (inactive)
CC(C)C[C@H](NC(=O)[C@@H](COC(C)(C)C)NC(=O)[C@H](Cc1ccc(O)cc1)NC(=O)[C@H](CO)NC(=O)[C@H](Cc1c[nH]c2ccccc12)NC(=O)[C@H](Cc1cnc[nH]1)NC(=O)[C@@H]1CCC(=O)N1)C(=O)N[C@@H](CCCN=C(N)N)C(=O)N1CCC[C@H]1C(=O)NNC(N)=O | inactive | 
Cc1c(N)nc([C@H](CC(N)=O)NC[C@H](N)C(N)=O)nc1C(=O)N[C@H](C(=O)N[C@H](C)[C@@H](O)[C@H](C)C(=O)N[C@H](C(=O)NCCc1nc(-c2nc(C(=O)NCCCCN=C(N)N)cs2)cs1)[C@@H](C)O)[C@@H](O[C@@H]1O[C@@H](CO)[C@@H](O)[C@H](O)[C@@H]1O[C@H]1O[C@H](CO)[C@@H](O)[C@H](OC(N)=O)[C@@H]1O)c1cnc[nH]1 | inactive and 4.22 µM (active) | 
NC(N)=NCCCCN=C(N)N |  | 13.2% (inactive)
O=C1CCC(c2ccc(-n3ccnc3)cc2)=NN1 |  | 23% (inactive)
Cc1cnc(C(=O)O)c[n+]1[O-] | inactive | 
NCC(O)CC(=O)O (configuration not stated) |  | 13.3% (inactive)
O=C(N[C@H](CO)[C@H](O)c1ccc([N+](=O)[O-])cc1)C(Cl)Cl |  | -1.28% (inactive)
O=C(CCCN1CCN2CCCC2C1)c1ccc(F)cc1 (configuration not stated) |  | -14.7% (inactive)
Nc1nc(/C(=C/CC(=O)O)C(=O)N[C@@H]2C(=O)N3C(C(=O)O)=CCS[C@H]23)cs1 |  | -24.9% (inactive)
O=C1c2ccccc2CN2C(=O)c3ccccc3CN12 |  | -8.08% (inactive)

From PubChem BioAssay (Tox21)
